Data reported in PubChem BioAssay AID813 (Sanford-Burnham Center for Chemical Genomics, 2007).
In all, about 64,000 compounds went through this assay and fewer than 10 were called active.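 How the source made its calls: active means activation factor of at least 2 at 20 µM, relative to controls; inactive means the rest.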 Not all results are given here.

target: Alkaline phosphatase, tissue-nonspecific isozyme (Homo sapiens) (UniProt P05186); assay: stimulation of alkaline phosphatase TNAP activity – biochemical, luminescent, intermediate phosphate acceptor level, primary screen (AID 813); conditions: purified TNAP, CDP-star luminescence, 100 mM DEA, 30 min; at 20 µM; hits give high values; scale: 0 levamisole-inhibited, 1 vehicle-only enzyme
Sequence (P05186 whole entry, looked up): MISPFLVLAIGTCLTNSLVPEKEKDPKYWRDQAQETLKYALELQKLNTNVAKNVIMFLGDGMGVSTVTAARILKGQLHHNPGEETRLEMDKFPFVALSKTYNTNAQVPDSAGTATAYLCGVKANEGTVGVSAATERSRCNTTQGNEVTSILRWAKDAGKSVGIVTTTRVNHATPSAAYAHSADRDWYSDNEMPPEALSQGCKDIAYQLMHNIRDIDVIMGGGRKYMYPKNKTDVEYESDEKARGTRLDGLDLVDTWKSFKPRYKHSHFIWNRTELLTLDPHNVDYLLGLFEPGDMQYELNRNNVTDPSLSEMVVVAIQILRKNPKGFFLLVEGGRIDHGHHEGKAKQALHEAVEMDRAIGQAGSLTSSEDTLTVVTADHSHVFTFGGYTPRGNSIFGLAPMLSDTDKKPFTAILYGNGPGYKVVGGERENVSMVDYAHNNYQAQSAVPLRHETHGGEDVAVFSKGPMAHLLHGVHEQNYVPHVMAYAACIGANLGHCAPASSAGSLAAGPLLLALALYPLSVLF

| Structure (SMILES) | activation factor |
| --- | --- |
| Clc1ccc(C2CC(c3cccs3)n3ncnc3N2)cc1Cl (stereo unspecified) | 1 (inactive) |
| CCC1=[N+]([O-])C(C)(/C(C)=N\O)N(O)C1(C)C (stereo unspecified) | 1 (inactive) |
| CC(CN1CCCCC1)OC(=O)c1ccccc1Cl (stereo unspecified) | 1 (inactive) |
| CCCn1c(SCC(N)=O)nnc1C(C)C | 0.9 (inactive) |
| COc1ccc(C(=O)CSc2nccc(=O)[nH]2)cc1 | 1 (inactive) |
| CCCCOc1ccc(C(=O)NCc2ccco2)cc1 | 0.9 (inactive) |
| COc1ccc(CCn2nnnc2C(c2ccccc2)N2CCN(C)CC2)cc1OC (stereo unspecified) | 1 (inactive) |
| Cc1ccnc(N2CCCC(C(=O)Nc3cc(F)ccc3C)C2)n1 (stereo unspecified) | 0.9 (inactive) |
| Nc1nnc(C2CCCC2)s1 | 0.9 (inactive) |
| CC(C)(C)n1nnc(CCc2nnn(C(C)(C)C)n2)n1 | 0.9 (inactive) |
| CN1CCN(CC(O)COCc2ccc3c(c2)OCO3)CC1 (stereo unspecified) | 1 (inactive) |
| COc1ccc2occ(C(=O)c3ccc(N=C(C)N(C)C)cc3)c2c1 | 0.9 (inactive) |
| CCn1cc(C(=O)NC2CCCCCC2)c(=O)c2cc(S(=O)(=O)N3CCCCC3)ccc21 | 0.9 (inactive) |
| COCCCn1c(CCC(=O)O)ccc1-c1ccc(F)cc1 | 0.9 (inactive) |
| CCOc1ccc(OCC)c(NC(=O)CSc2nnc(Cn3cnc4ccccc43)n2C)c1 | 0.9 (inactive) |
| Cc1cc(C)nc(N2C(=O)CC(Cc3ccccc3)C2=O)n1 (stereo unspecified) | 0.9 (inactive) |
| CCN(CC)S(=O)(=O)c1cccc(C(=O)NCC(=O)OCC(=O)NCc2ccccc2)c1 | 0.9 (inactive) |
| Cc1cccc(N)c1SC1CCCCC1O (stereo unspecified) | 0.9 (inactive) |
| CC(C)OCCCNc1nc2c(c(=O)n(Cc3ccccc3F)c(=O)n2C)n1C | 0.9 (inactive) |
| COc1cc(C2C(C(=O)c3sc(C)nc3C)=C(O)C(=O)N2CCN(C)C)cc(OC)c1OC (stereo unspecified) | 0.9 (inactive) |
| CCC(=O)N1c2ccc(S(=O)(=O)CCC(=O)N3CCN(c4ccccc4)CC3)cc2CC1C (stereo unspecified) | 0.9 (inactive) |
| CCn1nnc(NC(=O)c2cc(Cl)c(OC)c(Cl)c2)n1 | 0.9 (inactive) |
| COc1ccc(S(=O)(=O)N2CCCC(C(=O)Nc3ccc(NC(=O)c4ccccn4)cc3)C2)cc1 (stereo unspecified) | 0.8 (inactive) |
| Cc1ccc(C(=O)O)cc1S(=O)(=O)NCC1CCCO1 (stereo unspecified) | 0.9 (inactive) |

| Structure (SMILES) | activation factor |
| --- | --- |
| CCc1nc2oc3ccccc3c(=O)c2c(=O)n1Cc1ccc(OC)cc1 | 0.9 (inactive) |
| CCc1cccc(C)c1NC(=O)CSc1nnc(-c2ccco2)n1N | 1.1 (inactive) |
| Fc1cc(F)c2nc(N3CCOCC3)sc2c1 | 0.9 (inactive) |
| Cc1cc2cc(CNC(=O)c3ccc(S(=O)(=O)N4CCOCC4)cc3)ccc2[nH]1 | 1 (inactive) |
| CCOC(=O)N1CCN(C(=O)Cc2ccc(-n3c(=S)[nH]c4ccccc4c3=O)cc2)CC1 | 1 (inactive) |
| CC(=O)N=c1ncn(CC(COC(C)=O)OC(C)=O)c2nc[nH]c12 (stereo unspecified) | 0.9 (inactive) |
| CCOC(=O)c1cc2occc2n1CC(=O)NC1CCC(C)CC1 (stereo unspecified) | 0.9 (inactive) |
| O=C(NC1CCCCC1)c1ccc2c(=O)n(CC3CCCO3)c(=O)[nH]c2c1 (stereo unspecified) | 1 (inactive) |
| CC1Cc2nc(SCC(=O)Nc3ccccc3F)n(C)c(=O)c2S1 (stereo unspecified) | 1 (inactive) |
| O=C(Cn1[nH]c(=O)c2ccccc2c1=O)Nc1cccc(-c2nnc3n2CCCCC3)c1 | 0.9 (inactive) |
| CCCCn1nc(C(=O)N2CCc3ccccc32)c2ccccc2c1=O | 0.9 (inactive) |
| CCC(c1nnnn1Cc1ccco1)N(CCc1ccccc1)Cc1cc2cccc(C)c2[nH]c1=O (stereo unspecified) | 0.9 (inactive) |
| O=C(OC(C(=O)NC1CCCC1)c1ccc(F)cc1)c1ccno1 (stereo unspecified) | 0.9 (inactive) |
| Cc1ccccc1CSc1nnc(-c2cccnc2)n1N | 0.9 (inactive) |
| CC1(C)Cc2c(C#N)c(SCc3nc4ccccc4[nH]3)nc(N3CCOCC3)c2CO1 | 1 (inactive) |
| COc1cccc(N(C(=O)c2ccn[nH]2)C2(C(=O)Nc3c(C)cccc3C)CCCCC2)c1 | 2.8 (active) |
| CCOC(=O)CSc1nc2c(c(=O)n(Cc3ccccc3Cl)c(=O)n2C)n1C | 0.9 (inactive) |
| O=C(O)c1ccc(COc2c(F)c(F)cc(F)c2F)o1 | 0.8 (inactive) |
| O=C(CN1CCN(c2ccc(F)cc2)CC1)Nc1cccc(C(F)(F)F)c1 | 0.9 (inactive) |
| O=C(Nc1ccon1)c1sc2ccccc2c1Cl | 1 (inactive) |
| N#CC1=C(N)OC2=C(C(=O)CCC2)C1C1CC=CCC1 (stereo unspecified) | 0.9 (inactive) |
| CCCS(=O)(=O)C(=C1Nc2ccccc2N1)S(=O)(=O)CCC | 0.9 (inactive) |
| CC1CN(C(=O)c2ccc3c(c2)OCO3)OC(c2ccccc2)O1 (stereo unspecified) | 1 (inactive) |
| Cc1cc(N2C(=O)C(=O)/C(=C(/O)c3ccc(Cl)cc3)C2c2cccc(Br)c2)no1 (stereo unspecified) | 0.8 (inactive) |

| Structure (SMILES) | activation factor |
| --- | --- |
| CC(=O)N1CCN(CCN=CC2=C(O)CC(C)(C)CC2=O)CC1 | 0.9 (inactive) |
| CSCC[C@H](NC(=O)NCc1cccs1)C(=O)O | 0.9 (inactive) |
| COCCN1C(=O)c2oc3c(C)cc(C)cc3c(=O)c2C1c1cccc(O)c1 (stereo unspecified) | 0.8 (inactive) |
| CCOC(=O)CNC(=O)c1nn(-c2cccc(OC)c2)c(=O)c2ccccc12 | 0.9 (inactive) |
| CCCOc1ccc(CN(CCO)CCO)cc1C(=O)OC | 0.9 (inactive) |
| O=C(COc1ccccc1Cl)Nn1cnnc1 | 0.9 (inactive) |
| CCn1c(SCC(=O)Nc2cc(C)c(Cl)cc2OC)nnc1-c1ccco1 | 1 (inactive) |
| CCOc1ccc(CCNC(=O)C(CC)n2nc(C)n3c(cc4sccc43)c2=O)cc1OCC (stereo unspecified) | 1 (inactive) |
| OCCCN1c2ccccc2Nc2nnc(-c3ccccc3)cc21 | 4.3 (active) |
| N=c1c2c3c(sc2ncn1CCCN1CCOCC1)CCCCC3 | 0.9 (inactive) |
| Cc1ccc(S(=O)(=O)NC(C)C(=O)Nc2ccccc2C(=O)N2CCCC2)cc1 (stereo unspecified) | 0.9 (inactive) |
| O=C1c2ccccc2C(O)N1Cc1ccccc1 (stereo unspecified) | 1 (inactive) |
| CSc1cccc(NC(=O)C2CCCN2S(=O)(=O)c2ccc3c(c2)CCC(=O)N3)c1 (stereo unspecified) | 0.9 (inactive) |
| COC(=O)c1cc(NC2c3ccccc3C(=O)N2c2ccc(Cl)cn2)cc(C(=O)OC)c1 (stereo unspecified) | 0.9 (inactive) |
| Cc1cc(Nc2ccccc2)n(CCC#N)n1 | 1 (inactive) |
| CC1(C)CC(=O)C=C(NC2CC(C)(C)NC(C)(C)C2)C1 | 0.9 (inactive) |
| COc1ccc(C2C(C#N)=C(N)Oc3cc(N)ccc32)cc1OC (stereo unspecified) | 1 (inactive) |
| Cc1ccc(-c2noc(CSc3nnc(-c4ccccc4)n3C)n2)cc1 | 1 (inactive) |
| C=CCn1c(SCC(=O)NC23CC4CC(CC(C4)C2)C3)nc(O)cc1=O | 0.9 (inactive) |
| O=C1CC(Cc2ccccc2)C(=O)N1c1ccc(Cl)cn1 (stereo unspecified) | 1 (inactive) |
| O=C(CNC(=O)c1ccco1)OCC(=O)c1ccccc1 | 0.9 (inactive) |
| CCC(C)(C)n1nnnc1C(c1ccccc1OC)N1CCSCC1 (stereo unspecified) | 0.9 (inactive) |
| Cc1ccc(S(=O)(=O)N2CCC(C(=O)OCC(=O)N3CC(=O)Nc4ccccc43)CC2)cc1 | 0.9 (inactive) |
